Laboratory results as given in PubChem BioAssay AID1159580 (chemical genetic matrix, 2015).
In all, about 5,500 compounds went through this assay and about 2,000 (36%) were called active. Not shown: some 18% with an inconclusive outcome. Cut-off read from the data, not from the text of the source: active = normalized growth mostly below about 0.91 (no sharp cut-off); inconclusive = no clear call, values can overlap the other calls; inactive = mostly above about 0.92. This is one part of the list.

Test: chemical genetic growth profiling, strain panel (AID 1159580);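 note: tested at 20 µM; growth read once vehicle control cultures reached saturation at 30 °C; 1 = growth at the plate median or of vehicle wells; lower values mean less growth of the strain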
Conditions: S. cerevisiae deletion strains, growth OD
[1] = locus YHR030C, strain SLT2, active compounds read low
[2] = locus YHR079C, strain IRE1, active compounds read low
[3] = locus YJL095W, strain BCK1, active compounds read low
[4] = locus YJR066W, strain TOR1, active compounds read low
[5] = locus YLR113W, strain HOG1, active compounds read low
[6] = locus YNL183C, strain NPR1, active compounds read low
[7] = locus YOR231W, strain MKK1, active compounds read low
[8] = locus YPL256C, strain CLN2, active compounds read low
[9] = locus YAL040C, strain CLN3, active compounds read low
[10] = locus YCL061C, strain MRC1 (second series), active compounds read low
[11] = locus YDR363W, strain ESC2, active compounds read low
[12] = locus YER002W, strain NOP16, active compounds read low
[13] = locus YJR075W, strain HOC1, active compounds read low
[14] = locus YMR263W, strain SAP30, active compounds read low
[15] = locus YMR307W, strain GAS1, active compounds read low
[16] = locus YNL128W, strain TEP1, active compounds read low
[17] = locus YNL175C, strain NOP13, active compounds read low
[18] = locus YNL197C, strain WHI3, active compounds read low
[19] = locus YNL224C, strain SQS1, active compounds read low
[20] = locus YOR083W, strain WHI5 (second series), active compounds read low
[21] = locus YAL013W, strain DEP1, active compounds read low
[22] = locus YGR078C, strain PAC10, active compounds read low
[23] = locus YPL241C, strain CIN2, active compounds read low

Measured: normalized growth

CN(C)c1ccc2nc3ccc(=[N+](C)C)cc-3sc2c1
inactive: locus YAL021C, strain ccr4, active compounds read low 0.991 | locus YAL026C, strain drs2, active compounds read low 1.01 | locus YAL030W, strain snc1, active compounds read low 1.06 | locus YBL061C, strain skt5, active compounds read low 1.05 | locus YBR009C, strain hhf1, active compounds read low 1.04 | locus YBR023C, strain chs3, active compounds read low 1.07 | locus YBR171W, strain sec66, active compounds read low 1.08 | locus YBR231C, strain swc5, active compounds read low 0.995 | locus YBR279W, strain paf1, active compounds read low 1.07 | locus YCL011C, strain gbp2, active compounds read low 1.04 | locus YCL016C, strain dcc1, active compounds read low 1.02 | locus YCL069W, strain vba3, active compounds read low 1.08 | locus YCR088W, strain abp1, active compounds read low 1.07 | locus YDL040C, strain nat1, active compounds read low 1.05 | locus YDR001C, strain nth1, active compounds read low 1.06 | locus YDR069C, strain doa4, active compounds read low 1.06 | locus YDR137W, strain rgp1, active compounds read low 1 | locus YDR159W, strain sac3, active compounds read low 1.03 | locus YDR297W, strain sur2, active compounds read low 1.07 | locus YDR334W, strain swr1, active compounds read low 1.05 | locus YDR335W, strain msn5, active compounds read low 1.07 | locus YEL003W, strain gim4, active compounds read low 0.974 | locus YEL037C, strain rad23, active compounds read low 1.06 | locus YEL061C, strain CIN8 (second series), active compounds read low 1.04 | locus YER015W, strain faa2, active compounds read low 1.05 | locus YER016W, strain bim1, active compounds read low 1.05 | locus YER111C, strain swi4, active compounds read low 1.08 | locus YER155C, strain BEM2 (second series), active compounds read low 0.941 | locus YFR010W, strain ubp6, active compounds read low 1.06 | locus YGL173C, strain kem1, active compounds read low 1.05 | locus YGL227W, strain vid30, active compounds read low 1.08 | locus YGL240W, strain doc1, active compounds read low 1 | [1] 0.994 | [2] 1.02 | locus YHR142W, strain chs7, active compounds read low 1.07 | locus YJL092W, strain hpr5, active compounds read low 1.05 | locus YJL095W, strain BCK1 (second series), active compounds read low 1.07 | [3] 1.05 | locus YJL115W, strain asf1, active compounds read low 1.07 | locus YJL129C, strain trk1, active compounds read low 1.08 | locus YJL154C, strain vps35, active compounds read low 1.06 | locus YJL164C, strain tpk1, active compounds read low 1.04 | locus YJL166W, strain qcr8, active compounds read low 1.02 | locus YKL160W, strain elf1, active compounds read low 1.03 | locus YKR026C, strain gcn3, active compounds read low 1.07 | locus YLL001W, strain dnm1, active compounds read low 1.05 | locus YLL026W, active compounds read low 1.05 | locus YLR027C, strain aat2, active compounds read low 1.05 | [5] 1.07 | locus YLR221C, strain rsa3, active compounds read low 1.04 | locus YLR258W, strain gsy2, active compounds read low 1.04 | locus YLR262C, strain YPT6 (second series), active compounds read low 1.1 | locus YLR320W, strain mms22, active compounds read low 0.993 | locus YLR342W, strain FKS1, active compounds read low 1.06 | locus YLR357W, strain rsc2, active compounds read low 1.12 | locus YLR370C, strain arc18, active compounds read low 1.05 | locus YLR384C, strain iki3, active compounds read low 1.07 | locus YML120C, strain ndi1, active compounds read low 1.04 | locus YMR058W, strain fet3, active compounds read low 0.985 | locus YMR125W, strain sto1, active compounds read low 1.09 | locus YMR129W, active compounds read low 1.05 | locus YMR205C, strain PFK2, active compounds read low 1.03 | locus YMR231W, strain pep5, active compounds read low 1.04 | locus YNL071W, strain lat1, active compounds read low 0.992 | locus YNL248C, strain rpa49, active compounds read low 1.11 | locus YNL322C, strain KRE1 (second series), active compounds read low 1.04 | locus YNR049C, strain mso1, active compounds read low 1.05 | locus YOR001W, strain rrp6, active compounds read low 1.06 | locus YOR070C, strain gyp1, active compounds read low 1.05 | locus YOR080W, strain dia2, active compounds read low 1.06 | locus YOR083W, strain WHI5, active compounds read low 1.05 | locus YOR106W, strain vam3, active compounds read low 0.994 | [7] 1.01 | locus YOR265W, strain rbl2, active compounds read low 1.04 | locus YOR270C, strain vph1, active compounds read low 0.983 | locus YOR290C, strain snf2, active compounds read low 1.03 | locus YPL051W, strain arl3, active compounds read low 0.979 | locus YPL078C, strain atp4, active compounds read low 1.05 | locus YPL106C, strain sse1, active compounds read low 1.05 | locus YPL240C, strain hsp82, active compounds read low 1.06 | [8] 1.02
active: locus YDL005C, strain med2, active compounds read low 1.1 [resistant] | locus YDR195W, strain ref2 1.25 [resistant] | locus YDR392W, strain spt3, active compounds read low 0.624 | locus YGL167C, strain pmr1, active compounds read low 1.09 [resistant] | locus YGL253W, strain hxk2, active compounds read low 1.11 [resistant] | locus YHR013C, strain ard1, active compounds read low 1.18 [resistant] | locus YHR027C, strain rpn1, active compounds read low 1.08 [resistant] | [4] 0.576 | locus YKR091W, strain srl3, active compounds read low 1.07 [resistant] | locus YLL041C, strain sdh2, active compounds read low 1.08 [resistant] | [6] 0.543 | locus YNL209W, strain ssb2, active compounds read low 1.08 [resistant]

S=C(NC1CCCCC1)N1CCC(c2cnc[nH]2)CC1
inactive: [9] 1.01 | [10] 0.998 | [11] 1.01 | [12] 0.994 | [13] 1 | [14] 1.01 | [15] 0.996 | [16] 0.984 | [17] 1 | [18] 0.974 | [19] 0.986 | [20] 1.02 | locus YPL055C, strain LGE1, active compounds read low 0.993

Cc1cccc(/C=C/c2ccccc2)n1
inactive: [21] 1 | [9] 0.984 | [10] 1.01 | [11] 1.04 | [12] 0.975 | [22] 1.01 | [15] 0.995 | locus YNL153C, strain GIM3, active compounds read low 0.93 | [17] 0.963 | [18] 0.986 | [19] 0.989 | [20] 0.923 | [23] 1.02

CC(COc1ccc(/C=C/c2ccccc2)cc1)[N+](C)(C)C (stereo unspecified)
inactive: [21] 0.942 | [9] 1.02 | [10] 0.982 | [11] 0.914 | [12] 0.989 | [22] 0.99 | [14] 1.01 | [15] 0.994 | [16] 1.03 | [17] 0.999 | [18] 0.996 | [23] 0.98
active: locus YDR150W, strain NUM1, active compounds read low 0.926 | [13] 0.878 | [19] 1.12 [resistant] | [20] 0.816

OC(COc1ccc(F)cc1)(c1ccccc1)c1ccccc1
inactive: locus YAR019C, strain CDC15, active compounds read low 0.955 | locus YBL105C, strain PKC1, active compounds read low 0.953 | locus YBR135W, strain CKS1, active compounds read low 0.965 | locus YBR136W, strain MEC1, active compounds read low 0.968 | locus YBR160W, strain CDC28, active compounds read low 0.951 | locus YDL017W, strain CDC7, active compounds read low 0.955 | locus YDL028C, strain MPS1, active compounds read low 0.977 | locus YDL101C, strain DUN1, active compounds read low 0.939 | locus YDL108W, strain KIN28, active compounds read low 0.982 | locus YDL132W, strain cdc53, active compounds read low 0.955 | locus YDL214C, strain PRR2, active compounds read low 0.964 | locus YDR052C, strain DBF4, active compounds read low 0.965 | locus YDR054C, strain cdc34, active compounds read low 0.949 | locus YDR226W, strain ADK1, active compounds read low 0.955 | locus YDR477W, strain SNF1, active compounds read low 0.985 | locus YER123W, strain YCK3, active compounds read low 0.969 | locus YER133W, strain GLC7, active compounds read low 0.993 | locus YFL009W, strain cdc4, active compounds read low 0.954 | locus YFL029C, strain CAK1, active compounds read low 0.957 | locus YFR003C, strain YPI1, active compounds read low 0.961 | locus YFR019W, strain FAB1, active compounds read low 0.974 | locus YFR028C, strain CDC14, active compounds read low 0.964 | locus YGR040W, strain KSS1, active compounds read low 0.998 | locus YGR052W, strain FMP48, active compounds read low 1.1 | locus YGR092W, strain DBF2, active compounds read low 0.939 | [1] 1.14 | [2] 1.09 | locus YHR082C, strain KSP1, active compounds read low 1.1 | locus YHR205W, strain SCH9, active compounds read low 0.977 | locus YIL147C, strain SLN1, active compounds read low 0.966 | [3] 1.1 | locus YJL128C, strain PBS2, active compounds read low 0.913 | locus YJL157C, strain FAR1, active compounds read low 0.968 | locus YJR016C, strain ILV3, active compounds read low 0.959 | locus YJR066W, strain TOR1 (second series), active compounds read low 1.01 | [4] 1.15 | locus YKL048C, strain ELM1, active compounds read low 0.95 | locus YKL067W, strain YNK1, active compounds read low 0.961 | locus YKL101W, strain HSL1, active compounds read low 0.962 | locus YKL193C, strain SDS22, active compounds read low 0.959 | locus YKL203C, strain TOR2, active compounds read low 1.07 | [5] 0.971 | locus YLR133W, strain CKI1, active compounds read low 0.955 | locus YLR403W, strain SFP1, active compounds read low 0.983 | locus YML070W, strain DAK1, active compounds read low 0.973 | locus YMR001C, strain CDC5, active compounds read low 0.954 | locus YMR205C, strain PFK2 (second series), active compounds read low 0.968 | locus YMR277W, strain FCP1, active compounds read low 0.961 | locus YNL006W, strain LST8, active compounds read low 0.97 | locus YNL020C, strain ARK1, active compounds read low 0.959 | locus YNL161W, strain CBK1, active compounds read low 0.958 | [6] 1.12 | locus YNL207W, strain RIO2, active compounds read low 0.971 | locus YNL222W, strain SSU72, active compounds read low 0.962 | locus YNL307C, strain MCK1 (second series), active compounds read low 0.961 | locus YOL078W, strain AVO1, active compounds read low 0.967 | locus YOL136C, strain PFK27, active compounds read low 0.98 | locus YOR061W, strain CKA2, active compounds read low 0.969 | locus YOR119C, strain RIO1, active compounds read low 1.02 | [7] 1.06 | locus YOR329C, strain SCD5, active compounds read low 0.956 | locus YPL031C, strain PHO85, active compounds read low 0.985 | locus YPL153C, strain RAD53, active compounds read low 1 | locus YPL204W, strain HRR25, active compounds read low 0.991 | locus YPL209C, strain IPL1, active compounds read low 0.956 | [8] 1.02 | locus YPR025C, strain CCL1, active compounds read low 0.954 | locus YPR106W, strain ISR1, active compounds read low 0.954 | locus YPR111W, strain DBF20, active compounds read low 0.949 | strain NNK1, active compounds read low 0.956 | strain TSCII, active compounds read low 0.957
